Bioassay records (PubChem)
ELG1 DNA repair = blocks ELG1-dependent DNA repair in HEK293T cells | HEK293T ELG1-luciferase reporter, luminescence, 16 h; DNA damage induced by 5-fluorouridine | Potency, µM (doses to about 46.1 µM), without a hit: at the highest dose activity change, negative = inhibition, most hits filed as inhibitors | 2.3% of 330,000 active; further: potency means the concentration at half of the fitted maximal effect; nearly all actives have a fitted effect of over 55% in size
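5-Fluorouridine DNA damage + compound/DMSO, 2,000 cells/well, 16 h, 37 °C/5% CO2. ONE-Glo, 30 min RT, luminescence. Readout = decrease in reporter signal.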
VP16 counter = inhibits Gal4-VP16 luciferase reporter, ROR gamma counter-screen. Drosophila S2 Gal4-VP16 UAS-luciferase, luminescence, 20 h. Potency, µM (top dose mostly 53.6 µM), for inactives: at the highest dose activity, negative = inhibition, usual class: inhibitors. 3.5% of 310,000 active;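 further: Gal4-VP16 expression switched on by copper sulfate through the metallothionein promoter; potency means the concentration at half of the fitted maximal effect; nearly all actives have a fitted effect of over 50% in size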
TDP1 cell noCPT = qHTS for Inhibitors of human tyrosyl-DNA phosphodiesterase 1 (TDP1): qHTS in cells in absence of CPT; 15% of 420,000 active; AID 686978, 2013; Potency, µM (top dose mostly 46.2 µM), inactives show top-dose activity change, negative = growth inhibition, usual class: inhibitors; DT40 Tdp1-/- hTDP1 cells, no CPT, ATP luminescence, 48 h; further: potency means the concentration at half of the fitted maximal effect; nearly all actives have a fitted effect of over 55% in size
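No-CPT arm: Tdp1-/-;hTDP1 DT40 cells (400/well) plus compounds, incubated ≥48 hr at 37 °C. Readout CellTiter-Glo luminescence.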
RORg inh = inhibitors of mouse ROR gamma transcriptional activity; P51450; Drosophila S2 Gal4-RORgamma UAS-luciferase reporter, 20 h; Potency, µM (top dose mostly 53.6 µM), inactives show at the top dose activity change, negative = inhibition, hits mostly inhibitors; 5.4% of 310,000 active; AID 2551; further: potency means the concentration at half of the fitted maximal effect; nearly all actives have a fitted effect of over 60% in size
Target sequence (P51450 whole entry, looked up, the tested form may be a part): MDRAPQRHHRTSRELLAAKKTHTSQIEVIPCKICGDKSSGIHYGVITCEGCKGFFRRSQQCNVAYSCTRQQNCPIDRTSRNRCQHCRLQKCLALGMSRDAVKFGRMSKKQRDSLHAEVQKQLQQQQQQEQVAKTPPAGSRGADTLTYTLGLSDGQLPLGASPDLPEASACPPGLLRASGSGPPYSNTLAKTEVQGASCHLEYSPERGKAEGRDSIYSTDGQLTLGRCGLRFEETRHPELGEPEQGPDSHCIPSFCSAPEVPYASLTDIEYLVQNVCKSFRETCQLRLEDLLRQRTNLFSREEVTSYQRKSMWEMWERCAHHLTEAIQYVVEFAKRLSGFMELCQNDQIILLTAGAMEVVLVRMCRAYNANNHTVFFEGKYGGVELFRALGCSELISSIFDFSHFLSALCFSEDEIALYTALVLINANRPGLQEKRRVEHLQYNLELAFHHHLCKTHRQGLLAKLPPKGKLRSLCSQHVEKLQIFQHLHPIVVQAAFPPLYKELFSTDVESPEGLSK
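Luminescence from a UAS-regulated Photinus luciferase reporter in stably transfected Drosophila Schneider cells is measured; decreased signal marks ROR gamma inhibition. Fusion expression is induced by 700 uM copper sulfate for 20 hr.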
IL-1B inflam inh = inflammasome signaling inhibition, IL-1 beta readout; THP-1 LPS/ATP IL-1B secretion, AlphaLISA, 16 h; stronger effect = lower value; activity change, % at 57.5 µM; 4.7% of 360,000 active; AID 743279; in the data active means activity change below about -50%; inconclusive means mostly about -30% to -49%
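THP-1 cells pretreated 1 hr with compounds (up to 57.5 uM final), then stimulated with LPS (250 ng/mL final) plus ATP (1.25 mM final); secreted IL-1B measured by AlphaLISA after 16 hr, decreased signal indicating inhibition.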
TDP1 cell CPT = DT40-hTDP1 cell growth loss with CPT. Potency, µM (highest dose often 46.2 µM), inactives show at the top dose activity change, negative = growth inhibition, most hits filed as inhibitors. 12% of 420,000 active. AID 686979. chicken DT40 Tdp1-/-;hTDP1 cells + 20 nM CPT, ATP luminescence, 48 h; further: potency means the concentration at half of the fitted maximal effect; nearly all actives have a fitted effect of over 55% in size
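Chicken DT40 Tdp1-/- cells complemented with human TDP1, 400 cells/well, exposed to compounds plus 20 nM camptothecin for at least 48 h at 37 C; viability read as ATP content by CellTiter-Glo luminescence.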
* marks the source's active call; other numbers are inactive results; i = inactive; ? = inconclusive; . = no result given; [ ] = dose if it differs, or a comment. Rows were chosen to be rich in hits. Some 21% of all compounds tested hit in one or more screens of this group. Unless noted, the call rests on the fitted dose curve; in most records, active means well fitted curve in the direction sought with a large enough effect; inconclusive means small, poorly fitted or top-dose-only effect, or another doubt; inactive means no such curve, though single readings can be large; an effect the other way counts as inactive or inconclusive. On the % scale 0 is the no-effect control and ±100 the full control effect.

SMILES	ELG1 DNA repair	VP16 counter	TDP1 cell noCPT	RORg inh	IL-1B inflam inh	TDP1 cell CPT
Cc1ccc(NC(=O)c2cccs2)cc1S(=O)(=O)Nc1cccc(Cl)c1	?	?	?	44%	-131*	-13%
CC(Sc1ccccn1)C(=O)Nc1ccc2c(c1)OCCO2 (stereo unspecified)	?	.	-6%	.	-8	1%
O=C1C=C(O)c2ccccc2C1=O	.	0%	-2%[9.04 µM]	-7%	.	?
COc1nc(-c2ccccc2)ccc1-c1noc(-c2cccs2)n1	.	.	-16%	.	30	1%
COC(=O)C1=C[C@@H](C(=O)OC)[C@@H]2C3=C(C(=O)[C@]2(C)NC(=O)c2ccccc2)[C@H](C)[C@@H]2C(=O)NC(=O)[C@@H]2[C@@H]3C1	.	2%	.	-12%	.	.
Cc1cnc(CNc2ncnc3ccc(-c4ccc(N(C)C)cc4)cc23)cn1	.	-15%	?	9%	.	?
CC(C)(CNC(=O)c1cc2c(s1)CCCC2)N1CCOCC1	8%	.	-7%	.	-3	8%
CNc1cncc(-c2cccc(O)c2)n1	.	.	-23%	.	0	?
COc1ccc(Cc2nnc(NC(=O)C3CC(=O)N(c4ccccc4)C3)s2)cc1OC (stereo unspecified)	2%	-1%	-19%	22%	28	-1%
Cc1ccc(CNC(=O)c2nc(-c3ccc(Cl)cc3)n3c2CCCCC3)cc1	.	.	18µM*	.	.	?
O=C1Nc2cccnc2N(C(=O)CCl)c2ccccc21	21µM*	-22%	2.6µM*	?	-96*	3.3µM*
Oc1ccc(/C=N/Nc2cc(N3CCCC3)nc(N3CCCC3)n2)cc1	1%	-26%	?	3%	-101*	?
CN(C/C=C/c1ccccc1)Cc1cccc2ccccc12	-6%	.	?	.	-12	?
COC(=O)CNC(=O)C1Cc2ccccc2CN1S(=O)(=O)c1cccs1 (stereo unspecified)	18%	-4%	-8%	22%	-74*	-18%
Cc1cc(N/N=C/c2ccccc2O)nc(N2CCOCC2)n1	-6%	5%	?	-2%	?	-27%
O=C(C[C@H]1C[C@H](C(=O)N2CCOCC2)[C@@]2(CCC3CCCC3)c3[nH]c4cc(-c5ccco5)ccc4c3CCN2C1=O)NCCN1CCOCC1	0%	.	?	.	-13	23µM*
COC(=O)c1cc(NC(=O)c2nn(C)c3c2CSc2ccccc2-3)cc(C(=O)OC)c1	.	.	5%	.	.	6%
CCOC(=O)N1CCN(c2ccc(C(F)(F)F)cn2)CC1	0%	-1%	-30%	5%	1	-28%
COc1ccccc1NC(=O)CCNC(=O)C1CCN(S(=O)(=O)c2ccccc2)CC1	.	.	-23%	.	0	-10%
CC(=O)Nc1nonc1-c1nnc(SCc2ccc(F)cc2Cl)n1C	.	.	15µM*	.	.	?
Cc1ccc(C(=O)NCCCNC(=O)COc2ccc(Cl)cc2)cn1	-17%	-6%	0%	22%	64	-9%
CSc1ccc(Cl)c(C(=O)NNC(=O)c2cccs2)c1	16%	.	-17%	.	-19	6%
COc1cc(-c2cc3n(C)c(C)c(CCC(=O)NCc4ccccc4)c(=O)n3n2)cc(OC)c1OC	.	.	-69%	.	.	15µM*
Cc1cccc(COc2ccccc2C(=O)N(C)CC(=O)Nc2cccc(F)c2)c1	?	.	?	.	-27	?
COc1ccc(/C=N/NC(=S)Nc2cccc(C(=O)O)c2)cc1	?	11µM*	16%	3.5µM*	3	12%
SMILES	ELG1 DNA repair	VP16 counter	TDP1 cell noCPT	RORg inh	IL-1B inflam inh	TDP1 cell CPT
O=C(COc1ccc(Cl)cc1)Nc1cc(NC(=O)COc2ccc(Cl)cc2)cc(C(=O)O)c1	-13%	-3%	-3%	?	12	3%
CN(NC(=O)Nc1ccccc1)c1cnn(C)c(=O)c1Cl	4%	6%	-56%	14%	0	?
CCc1ccccc1NC(=O)CSc1nc2c(oc3ccccc32)c(=O)n1-c1ccccc1F	.	.	18µM*	.	.	?
O=C(NNc1nc2ccccc2nc1C(F)(F)F)c1ccccc1	9%	16µM*	?	7.9µM*	-18	?
O=C1c2ccccc2NC(c2ccco2)N1/N=C/c1ccco1 (stereo unspecified)	?	-8%	-27%	-26%	0	-26%
O=C(Cc1ccc(Cl)cc1Cl)NC1CCCCCC1	8%	-8%	?	-1%	-24	-27%
c1ccc2[nH]c(CCCCCc3nc4ccccc4[nH]3)nc2c1	.	.	?	.	-4	?
COCC(C)n1c(SCc2ccc(OC)c(F)c2)nc2ccccc2c1=O (stereo unspecified)	?	-20%	4.1µM*	?	51	5.8µM*
O=C(CN(c1ccccc1)S(=O)(=O)c1ccccc1)NCCSc1nc2ccccc2s1	?	2%	18µM*	15%	54	?
NC1=NC(c2cccc(Cl)c2)N(CCc2ccc(F)cc2)C(N)=N1 (stereo unspecified)	-11%	4%	23µM*	-32%	.	?
CC#CCN(CC#CC)S(=O)(=O)c1ccc(S(=O)(=O)N2CCOCC2)cc1	-5%	3%	16µM*	0%	8	?
COc1cc(C(=O)NNc2nc3cc4c(cc3s2)OCO4)cc(OC)c1OC	-21%	13µM*	?	?	-18	?
Cn1nnnc1SCC(=O)N(C1CCCCC1)C1CCCCC1	-20%	-1%	18µM*	16%	-10	16µM*
CCOc1ccc(S(=O)(=O)NCCC(=O)N(C)Cc2cccs2)cc1	14%	.	?	.	6	-24%
COc1ccccc1NC(=O)CSc1nc2ncccc2[nH]1	-4%	7%	-14%	-5%	7	-7%
O=c1c(-c2cccc(F)c2)nc2cncnc2n1Cc1ccc(F)cc1	.	?	-2%	?	.	14%
